# PubChem BioAssay (EPA / NIEHS)
# “And” between values parts separate entries of the source, which are not always exact repeats. Identical values can stand only once. Inconclusive results are not listed. Where a structure was tested more than once in an assay, its records may differ in their call. The source made the active and inactive calls. Rule for the calls: active = hit-call score of the fitted dose curve at least 0.9, where 1 is the maximum; inconclusive = response in the unintended direction; inactive = score below 0.9.
# Target: Androgen Receptor/SRC-1 Co-activator, AR (gene 367) (UniProt P10275)
# Sequence (P10275 whole entry, looked up): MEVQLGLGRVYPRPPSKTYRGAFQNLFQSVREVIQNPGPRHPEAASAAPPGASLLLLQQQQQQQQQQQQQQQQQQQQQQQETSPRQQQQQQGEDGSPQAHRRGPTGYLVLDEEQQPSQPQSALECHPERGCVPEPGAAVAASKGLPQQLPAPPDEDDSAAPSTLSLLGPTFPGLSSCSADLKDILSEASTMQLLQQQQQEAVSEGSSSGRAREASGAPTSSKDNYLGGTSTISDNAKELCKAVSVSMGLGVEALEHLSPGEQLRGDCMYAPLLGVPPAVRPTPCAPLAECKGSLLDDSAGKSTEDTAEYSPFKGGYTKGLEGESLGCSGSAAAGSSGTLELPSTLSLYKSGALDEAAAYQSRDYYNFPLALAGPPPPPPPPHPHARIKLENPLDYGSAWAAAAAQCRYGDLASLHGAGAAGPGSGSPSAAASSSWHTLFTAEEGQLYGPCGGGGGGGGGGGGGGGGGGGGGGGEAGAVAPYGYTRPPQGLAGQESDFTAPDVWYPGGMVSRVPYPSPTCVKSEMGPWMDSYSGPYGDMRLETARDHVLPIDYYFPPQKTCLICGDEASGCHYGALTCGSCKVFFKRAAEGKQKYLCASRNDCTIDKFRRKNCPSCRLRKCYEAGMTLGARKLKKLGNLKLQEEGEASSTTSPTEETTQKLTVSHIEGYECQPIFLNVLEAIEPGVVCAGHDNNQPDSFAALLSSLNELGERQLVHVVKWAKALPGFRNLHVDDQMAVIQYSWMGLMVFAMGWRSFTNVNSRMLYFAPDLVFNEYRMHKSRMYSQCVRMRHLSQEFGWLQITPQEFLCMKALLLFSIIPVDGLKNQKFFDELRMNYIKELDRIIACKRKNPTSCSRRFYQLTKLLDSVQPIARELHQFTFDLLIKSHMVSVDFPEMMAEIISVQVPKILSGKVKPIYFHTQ
# Test: OT_AR_ARSRC1_0480: Odyssey Thera (OT) 8-hour HEK293T Protein-Complementation Assay for Androgen Receptor/SRC-1 Co-activator (AID 2283354);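 note: hits raise the complementation signal above DMSO so AC50 marks enhancers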
# Procedure, shortened: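 Measures AR/SRC-1 binding by Venus YFP fragment complementation in HEK293T stable lines at 8 h post-dose. Imaging quantifies the 488nm nucleus/cytoplasm ratio in ≥400 cells; DMSO defines baseline.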
SMILES,outcome,AC50
CCSC(=O)N(CC(C)C)CC(C)C,inactive,–
Cc1nn(C)c(Oc2ccccc2)c1C=NOCc1ccc(C(=O)OC(C)(C)C)cc1,inactive,–
c1ccc2[nH]c(-c3cscn3)nc2c1,inactive,–
CCCCOCCOCCOCc1cc2c(cc1CCC)OCO2,inactive,–
O=C(c1ccc(O)cc1O)c1ccc(O)cc1O,–,11.1 µM (active) and 8.01 µM (active) and 9.37 µM (active)
CN(C)C(=O)Nc1ccc(Cl)c(Cl)c1,inactive,–
CCCOC(=O)c1ccc(C(=O)OCCC)nc1,inactive,–
O=C(c1ccccc1)C1CCCCC1,inactive,–
CCCN(CCC)C(=O)SCC,inactive,–
COC(=O)CSc1cc(N=c2sc(=O)n3n2CCCC3)c(F)cc1Cl,inactive,–
CSC(=O)c1cccc2nnsc12,–,22.4 µM (active)
CCOC(=O)COc1cc(-n2ncc(C(F)(F)F)c(C)c2=O)c(F)cc1Cl,inactive,–
CCOC(=O)C(C)Oc1ccc(Oc2nc3ccc(Cl)cc3o2)cc1 (stereo not drawn),inactive,–
CC(C)(c1ccc(O)cc1)c1ccc(O)cc1,inactive,–
C[C@]12CC[C@@H]3c4ccc(O)cc4C[C@@H](CCCCCCCCCS(=O)CCCC(F)(F)C(F)(F)F)[C@H]3[C@@H]1CC[C@@H]2O (stereo partly drawn),inactive,–
N#CSCSc1nc2ccccc2s1,–,21.9 µM (active)
CC1(C)C(C=C(Cl)Cl)C1C(=O)OCc1cccc(Oc2ccccc2)c1 (stereo not drawn),inactive,–

# Target: rat Mineralocorticoid Receptor (MR), Nr3c2 (gene 25672) (UniProt P22199)
# Sequence (P22199 whole entry, looked up): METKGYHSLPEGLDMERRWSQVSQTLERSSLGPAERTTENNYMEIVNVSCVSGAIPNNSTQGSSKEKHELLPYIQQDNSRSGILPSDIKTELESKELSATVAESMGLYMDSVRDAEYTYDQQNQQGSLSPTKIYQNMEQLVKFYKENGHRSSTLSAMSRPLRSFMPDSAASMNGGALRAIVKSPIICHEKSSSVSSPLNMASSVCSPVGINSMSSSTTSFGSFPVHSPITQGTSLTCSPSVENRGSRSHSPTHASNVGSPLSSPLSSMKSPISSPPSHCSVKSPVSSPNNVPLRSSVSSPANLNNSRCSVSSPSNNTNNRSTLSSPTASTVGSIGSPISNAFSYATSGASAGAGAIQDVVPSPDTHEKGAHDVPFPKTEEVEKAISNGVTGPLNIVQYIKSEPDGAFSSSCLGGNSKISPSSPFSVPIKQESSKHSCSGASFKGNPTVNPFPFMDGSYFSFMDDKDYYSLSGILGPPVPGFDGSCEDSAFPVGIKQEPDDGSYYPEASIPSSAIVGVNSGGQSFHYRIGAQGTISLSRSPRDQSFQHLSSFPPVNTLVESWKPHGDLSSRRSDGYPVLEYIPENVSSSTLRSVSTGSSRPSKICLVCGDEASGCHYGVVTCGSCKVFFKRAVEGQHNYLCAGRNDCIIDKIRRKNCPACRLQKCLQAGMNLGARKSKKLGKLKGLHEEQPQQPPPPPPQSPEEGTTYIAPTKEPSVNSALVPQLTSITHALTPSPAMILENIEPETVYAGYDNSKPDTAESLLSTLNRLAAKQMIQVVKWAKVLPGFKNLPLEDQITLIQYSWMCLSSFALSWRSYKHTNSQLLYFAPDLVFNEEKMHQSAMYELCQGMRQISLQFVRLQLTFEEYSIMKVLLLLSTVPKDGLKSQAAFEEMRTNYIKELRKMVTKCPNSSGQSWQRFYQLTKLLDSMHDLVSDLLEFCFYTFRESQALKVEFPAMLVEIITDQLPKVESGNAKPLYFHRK
# Test: NVS_NR_rMR: NovaScreen (NVS) Nuclear Receptor Binding Assay for rat Mineralocorticoid Receptor (MR) (AID 2283355)
# Procedure, shortened: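 Adrenalectomized rat brain supernatant was dosed with test chemical, then radioligand binding was measured by scintillation counting at 24 h. Initial testing ran in duplicate at 25 uM, followed by concentration series for actives.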
SMILES,outcome,AC50
CCN(Cc1c(F)cccc1Cl)c1c([N+](=O)[O-])cc(C(F)(F)F)cc1[N+](=O)[O-],inactive,–
CCSC(=O)N(CC(C)C)CC(C)C,inactive,–
S=C(S)NCCNC(=S)S.[Mn+2].[S-]C([S-])=NCCN=C([S-])[S-].[Zn+2],inactive,–
C#C[C@]1(O)CC[C@H]2[C@@H]3CCC4=CC(=O)CC[C@@H]4[C@H]3CC[C@@]21CC,–,0.0945 µM (active)
CCCN(CCC)C(=O)SCC,inactive,–
CC(C)(C)[C@@H](O)[C@@H](Cc1ccc(Cl)cc1)n1cncn1,inactive,–
CC(C)(c1ccc(O)cc1)c1ccc(O)cc1,inactive,12.1 µM (active)
COC(=O)c1ccc(I)cc1S(=O)(=O)NC(=O)Nc1nc(C)nc(OC)n1,inactive,–

# Target: Estrogen receptor (Homo sapiens) + Estrogen receptor beta (Homo sapiens) (UniProt P03372+Q92731)
# Sequence (P03372 whole entry, looked up, the tested form may be a part): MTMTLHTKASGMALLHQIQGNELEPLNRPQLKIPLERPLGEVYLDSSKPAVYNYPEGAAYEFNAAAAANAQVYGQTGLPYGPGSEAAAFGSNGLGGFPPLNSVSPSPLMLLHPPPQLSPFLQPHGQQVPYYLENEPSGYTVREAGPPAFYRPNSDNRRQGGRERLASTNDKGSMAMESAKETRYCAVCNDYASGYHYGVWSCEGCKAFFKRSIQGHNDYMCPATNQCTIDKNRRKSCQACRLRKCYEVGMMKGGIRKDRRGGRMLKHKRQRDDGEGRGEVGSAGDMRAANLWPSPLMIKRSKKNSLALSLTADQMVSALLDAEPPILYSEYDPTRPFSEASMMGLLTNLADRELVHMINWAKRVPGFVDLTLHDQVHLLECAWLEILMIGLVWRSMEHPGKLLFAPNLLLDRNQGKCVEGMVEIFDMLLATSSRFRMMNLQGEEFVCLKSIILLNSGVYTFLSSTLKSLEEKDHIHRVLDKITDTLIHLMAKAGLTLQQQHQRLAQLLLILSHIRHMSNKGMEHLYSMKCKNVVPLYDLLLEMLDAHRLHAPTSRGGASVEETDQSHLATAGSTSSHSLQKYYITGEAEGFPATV
# Sequence (Q92731 whole entry, looked up, the tested form may be a part): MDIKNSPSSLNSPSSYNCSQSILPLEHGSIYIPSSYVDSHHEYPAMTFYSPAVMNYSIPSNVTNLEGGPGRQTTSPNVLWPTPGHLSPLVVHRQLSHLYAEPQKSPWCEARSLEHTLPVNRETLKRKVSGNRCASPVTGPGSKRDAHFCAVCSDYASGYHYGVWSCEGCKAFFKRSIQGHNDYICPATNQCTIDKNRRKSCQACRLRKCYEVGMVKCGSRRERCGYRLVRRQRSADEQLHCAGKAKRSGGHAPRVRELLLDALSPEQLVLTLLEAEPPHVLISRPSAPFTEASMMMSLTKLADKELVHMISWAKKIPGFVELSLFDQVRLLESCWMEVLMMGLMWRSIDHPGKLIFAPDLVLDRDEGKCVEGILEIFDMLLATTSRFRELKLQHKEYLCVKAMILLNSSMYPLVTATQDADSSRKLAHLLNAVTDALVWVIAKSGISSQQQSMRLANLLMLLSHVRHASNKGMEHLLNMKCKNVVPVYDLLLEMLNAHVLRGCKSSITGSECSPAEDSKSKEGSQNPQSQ
# Test: OT_ER_ERaERb_1440: Odyssey Thera (OT) 24-hour HEK293T Protein-Complementation Assay for Estrogen Receptor-alpha/-beta Homodimer (AID 2283356);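 note: heteromer of ER alpha and ER beta binding domains; hits raise reporter fluorescence and both agonists and antagonists give an increase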
# Procedure, shortened: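 Stable HEK293T PCA line, ERα LBD 310-547 + ERβ LBD 263-489 fused to reporter fragments; 24 h treatment; fluorescence read by laser scanning cytometry; positive fitting direction relative to DMSO.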
SMILES,AC50,outcome
CCN(Cc1c(F)cccc1Cl)c1c([N+](=O)[O-])cc(C(F)(F)F)cc1[N+](=O)[O-],10.3 µM (active),–
CCSC(=O)N(CC(C)C)CC(C)C,–,inactive
Cc1nn(C)c(Oc2ccccc2)c1C=NOCc1ccc(C(=O)OC(C)(C)C)cc1,–,inactive
c1ccc2[nH]c(-c3cscn3)nc2c1,–,inactive
O=C(c1ccc(O)cc1O)c1ccc(O)cc1O,12.6 µM (active) and 8.31 µM (active) and 9.09 µM (active),–
CCCOC(=O)c1ccc(C(=O)OCCC)nc1,–,inactive
CC(=O)[C@H]1CC[C@H]2[C@@H]3CCC4=CC(=O)CC[C@]4(C)[C@H]3CC[C@]12C,–,inactive
CCCN(CCC)C(=O)SCC,–,inactive
CCOC(=O)c1ccc(O)cc1,32.2 µM (active) and 26.9 µM (active) and 26.8 µM (active),inactive
CCOC(=O)COc1cc(-n2ncc(C(F)(F)F)c(C)c2=O)c(F)cc1Cl,–,inactive
N#CSCSc1nc2ccccc2s1,–,inactive
